The source of these data is PubChem BioAssay AID1985 (Southern Research Specialized Biocontainment Screening …, 2009).

About 1,000 (43%) of roughly 2,300 compounds were called active. The set was probably picked from earlier hits. The list shows a part of the results. Results with a measured potency or affinity are listed apart. A number with no mark means an inactive call. The rule behind the calls is not given here.

The experiment is described as follows: modified counter assay using GFP fluorescence, PhoP regulon inhibitor project, dose response (AID 1985). To be noted: S. Typhi, 4 h; series mostly up to 150 µM; inhibition: at the top concentration.
What is called inhibition is the change of the read-out against control, counted positive when it falls. Regarding `CCCCNC(=S)Nc1ccc([N+](=O)[O-])cc1`, the “inhibition” value is 37.9%.

Take `O=C(NCCCN1CCOCC1)C(C(=O)c1ccccc1)n1ccccc1=O` (configuration not stated): the “inhibition” value is 25.3%.

In the case of `COc1cc(CNc2ccc(N3CCN(C(C)=O)CC3)cc2)ccc1OCc1ccccc1`, the “inhibition” value is -2.24%.

With `COc1cc(CNCCc2c[nH]c3ccccc23)ccc1OCc1ccccc1F`, the “inhibition” value is 8.11%.

`COc1ccc(CNCCc2c[nH]c3ccccc23)c(OC)c1C`: the “inhibition” value is 0.46%.

Regarding `O=C(Cn1c(C(F)(F)F)nc2ccccc21)NCCCN1CCOCC1`, the “inhibition” value is -22.6%.

`Cc1ccc(S(=O)(=O)N(Cc2n[nH]c(=S)n2-c2ccccc2)c2ccccc2)cc1`: the “inhibition” value is -23%.

Consider `COc1ccccc1OCc1nnc(SCC(=O)NCc2ccco2)n1Cc1ccco1`, for which the “inhibition” value was -24.1%.

For the compound `O=C(Nc1ccc(Br)cc1)N1CCCCC1`, the “inhibition” value is 22.6%.

On to `O=C(Cn1nc(Cl)nc1Cl)c1ccc([N+](=O)[O-])cc1`, for which the “inhibition” value is 27.9%.

For the compound `COc1ccc(C(=O)NNS(=O)(=O)c2ccccc2)cc1OC`, the “inhibition” value is -24%.

Consider `CN(C)S(=O)(=O)c1cccc(NC(=O)c2cnccn2)c1`, for which the “inhibition” value is 10.4%.

Take `CCn1c(CNC(=O)c2ccc(OC)cc2)nnc1SC`: the “inhibition” value is 1.63%.

On to `COc1cc(C(=O)NC(=S)Nc2cccc3nc(C)ccc23)cc(OC)c1OC`, for which the “inhibition” value is -5.39%.

As for `CCOc1ccc2nnnn2n1`, the “inhibition” value is -9.4%.

On to `COc1ccc2c(c1)cc1n2CCN=C1N`, for which the “inhibition” value was -17.6%.

As for `CCC(C)(C)NC(=O)COc1ccc(C(=O)c2ccccc2)cc1`, the “inhibition” value is -7.83%.

As to `COCCCNC(=O)c1cc(OC)c(OC)c(OC)c1`, the “inhibition” value is 10.2%.

Consider `CCOCCCNC(=O)C(c1ccc(OC)cc1)N(Cc1cccs1)C(=O)c1ccccn1` (configuration not stated), for which the “inhibition” value was 9.15%.

For `Cc1ccc(OCC(=O)N2CCN(S(C)(=O)=O)CC2)cc1`, the “inhibition” value was -33.7%.

Turning to `Cc1oc2nc(SCCCC(=O)NCCCO)nc(N)c2c1C`, the “inhibition” value was -14.7%.

For the compound `COc1cc(C(=O)Nc2ccc3c(c2)OCCO3)ccc1OC(C)C`, the “inhibition” value is 28.5%.

`CCCC(C(=O)NCC1CCCO1)N(Cc1ccco1)C(=O)CNS(=O)(=O)c1ccc(F)cc1` (configuration not stated): the “inhibition” value is 23%.

As to `O=C1c2ccccc2C(=O)N1CCC(c1ccccc1)c1ccco1` (configuration not stated), the “inhibition” value is -29.2%.

For `O=c1oc2ccccc2c(O)c1C(c1ccccn1)c1c(O)c2ccccc2oc1=O`, the “inhibition” value was 13.5%.

`Cc1cc(C)c2nc(/N=C(\N)NC(=O)c3ccccc3)nc(C)c2c1`: the “inhibition” value was -14.7%.

In the case of `S=C(Nc1ccccc1Cl)N(Cc1ccccc1)Cc1ccccn1`, the “inhibition” value is -19.1%.

Take `O=C(NC(=O)c1ccccc1)OCC1CCCN2CCCCC12` (configuration not stated): the “inhibition” value is 0.4%.

For the compound `O=C(CC(=O)NCc1ccccc1)NCc1ccccc1`, the “inhibition” value is -27.6%.

As to `O=C(c1cccs1)N1CCN(S(=O)(=O)c2ccccc2)CC1`, the “inhibition” value was -1.71%.

For the compound `CC(C)(C)c1ccc(C(=O)NNC(=O)Cc2ccccc2)cc1`, the “inhibition” value was -18.7%.

For `CCOC(=O)c1ccc(NC(=O)c2cc3c(s2)CCC3)cc1`, the “inhibition” value is -14.7%.

For the compound `O=C(CCCc1ccccc1)Nc1cccnc1`, the “inhibition” value was 21.9%.

Consider `Cc1cc(C(=O)Nc2cccnc2)on1`, for which the “inhibition” value was -8.91%.

Regarding `Cc1cc(C)c([C@@H]2C[C@H]3CN(C4CCCC4)C(=O)[C@]34CCCN24)c(-n2cccn2)c1`, the “inhibition” value was 7.68%.

`CC(C)(C)c1ccc(OCCCNC2CCCC2)cc1`: the “inhibition” value was 19.2%.

Take `O=C(CCCOc1ccc(Cl)cc1Cl)NNC(=O)C1CCC1`: the “inhibition” value was 32.7%.

`CCCOc1ccc(C(=O)NNC(=S)NC(=O)c2ccco2)cc1`: the “inhibition” value was 37.2%.

As for `CSCCC(NC(=O)c1ccc(Br)cc1)C(=O)O` (configuration not stated), the “inhibition” value was -19.7%.

Turning to `CCOc1ccc(NC(=O)c2ccc(N)cc2)cc1`, the “inhibition” value is 22.8%.

As for `Cc1ccc(CCNC(=O)C2CCN(S(=O)(=O)N3CCCC3)CC2)cc1`, the “inhibition” value was 2.57%.

In the case of `O=C1C=C(c2ccc(Cl)cc2)C(=O)N1Nc1ccccc1`, the “inhibition” value is -5.69%.

As for `CCCn1c(SCc2ccc(Cl)cc2)nc2c1c(=O)[nH]c(=O)n2C`, the “inhibition” value was -8.46%.

With `CN1CCCN(C(c2ccccc2)c2ccc(Cl)cc2)CC1` (configuration not stated), the “inhibition” value is 20.4%.

With `Cc1c(C(=O)Nc2ccncc2)sc2nc(-c3ccc(F)cc3)cn12`, the “inhibition” value is 5.26%.

In the case of `COc1cccc(CNc2nn[nH]n2)c1OC`, the “inhibition” value was 5.63%.

Turning to `Clc1ccc(CNCc2cccs2)cc1Cl`, the “inhibition” value is -13.4%.

In the case of `Fc1ccc(NC(=S)NCc2ccccc2Cl)cc1`, the “inhibition” value is 9.03%.

Regarding `COc1ccccc1CNC(=O)COC(=O)CCC(=O)c1cccs1`, the “inhibition” value was 11.2%.

`Fc1ccccc1CSc1ccc(-c2ccco2)nn1`: the “inhibition” value was 2.22%.

`O=C(O)CCSCc1ccccc1F`: the “inhibition” value is 12%.

As for `COc1ccc2[nH]cc(CC(=O)O)c2c1`, the “inhibition” value is -1.77%.

As for `COc1ccc(C2=NN3C(C2)c2ccccc2OC3c2cccs2)cc1` (configuration not stated), the “inhibition” value is 9.41%.

Take `O=C(CSc1cccc2cccnc12)Nc1ccc(S(=O)(=O)N2CCOCC2)cc1`: the “inhibition” value is 20.2%.

On to `O=C(O)COc1ccccc1/C=N/NC(=O)c1cccc(S(=O)(=O)N2CCOCC2)c1`, for which the “inhibition” value was 28%.

In the case of `O=[N+]([O-])c1ccc(-c2cnc(NO)nc2)cc1`, the “inhibition” value was 20.5%.

Take `Cn1c(-c2ccc(Cl)cc2)cnc1N`: the “inhibition” value was -30.5%.

Take `COc1cccc(C(=O)N(CN2CCCC2=O)c2cc(C)on2)c1`: the “inhibition” value is -12.3%.

In the case of `N#Cc1ccc(C2=NC(C(F)(F)F)(C(F)(F)F)c3c(n(Cc4ccco4)c(=O)[nH]c3=O)N2)cc1`, the “inhibition” value was -13.8%.

With `COc1ccc(NC(=O)C2CCCN(C(=O)NC3CCCCC3)C2)cc1OC` (configuration not stated), the “inhibition” value is -14.7%.

Turning to `CCN1CCN(c2nc3ccccc3nc2C(C#N)S(=O)(=O)c2ccc(C)cc2)CC1` (configuration not stated), the “inhibition” value is 1.64%.

Turning to `Cc1ccc(S(=O)(=O)NCC(=O)OCN2C(=O)c3ccccc3C2=O)cc1`, the “inhibition” value is -33.3%.

For the compound `COc1ccc(-c2cc(=NCC(=O)O)c3ccccc3o2)cc1`, the “inhibition” value was 7.24%.

Regarding `CCOC(=O)C(NC(C)=O)(Nc1cccc(F)c1)C(F)(F)F` (configuration not stated), the “inhibition” value is -16.7%.

As to `O=C(Nc1cccc(F)c1)NC1CCCCC1`, the “inhibition” value is 31.8%.

As for `CC(=O)Nc1cccc(NC(=O)Nc2ccc(C)c(Cl)c2)c1`, the “inhibition” value was 17.6%.

With `Cc1nc(NC2=NCN(CCCN3CCOCC3)CN2)nc2c(C)cccc12`, the “inhibition” value is 18%.
